Shown are actives, neighbours in structure and some others; about 9.3% of the full set was active somewhere.
SMN2 splice up: enhancers of SMN2 splice variant expression | HEK293 SMN2-luciferase splicing reporter, luminescence, 30-36 h | Potency, µM (top dose mostly 46.1 µM), inactives show at the highest dose activity change, positive = activation, actives largely listed as activators | hit rate 2.8% among 210,000 | AID 1458; further: % of control where 0% means no effect; nearly all actives have a fitted effect of over 55% in size
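qHTS luciferase splicing reporter: luminescence rises when SMN2 exon 7 is included in transfected HEK293 cells. Compound exposure lasted 30-36 h at 37C, with 4.5 mM final sodium butyrate as control, followed by a ONE-Glo read.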
Rab9 prom act: activates the Rab9 promoter | hit rate 2.8% among 320,000 | Potency, µM (highest dose often 9.22 µM), for inactives: at the top dose activation, negative = inhibition, actives largely listed as activators | Huh7 Rab9 promoter-luciferase reporter, luminescence, 24 h; further: % of control where 0% means no effect; nearly all actives have a fitted effect of over 60% in size
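Promoter activation is measured as luciferase luminescence in Huh7 cells stably transfected with a Rab9 promoter–luciferase construct, following 24 h compound exposure at 37 °C and 10 min reagent incubation at ambient temperature.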
ELG1 genotoxic: inducers of genotoxicity in HEK293T ELG1-luciferase cells; HEK293T ELG1-luciferase reporter, luminescence, 16 h; Potency, µM (doses to about 46 µM), for the others: at the top dose activity change, positive = activation, actives largely listed as activators; hit rate 1.3% among 330,000; AID 504466; further: % of control where 0% means no effect; nearly all actives have a fitted effect of over 60% in size
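Genotoxicity was scored as increased ELG1-luciferase reporter signal, measured by ONE-Glo luminescence (30 min, room temperature). Compound or vehicle exposure of the HEK293T reporter cells lasted 16 hr at 37°C.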
ELG1 repair inh: inhibitors of ELG1-dependent DNA repair in HEK293T cells; hit rate 2.3% among 330,000; HEK293T ELG1-luciferase reporter, luminescence, 16 h; DNA damage induced by 5-fluorouridine; Potency, µM (top dose mostly 46.1 µM), without a hit: top-dose activity change, negative = inhibition, usual class: inhibitors; AID 504467; further: on the % scale 0 is the no-effect control and ±100 the full control effect; nearly all actives have a fitted effect of over 55% in size
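HEK293T cells expressing luciferase-tagged ELG1 (2,000/well) received 5-Fluorouridine plus compound or DMSO for 16 hr at 37 °C. Luciferase was read by ONE-Glo luminescence after 30 min at room temperature.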
NPC1 promoter act: activates the NPC1 promoter; hit rate 2.4% among 320,000; Huh7 NPC1 promoter luciferase reporter, 24 h; Potency, µM (doses to about 9.22 µM), inactives show top-dose activation, most hits filed as activators; further: % of control where 0% means no effect; nearly all actives have a fitted effect of over 60% in size
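In 1536-well qHTS, Huh7 cells harboring an NPC1 promoter–luciferase construct received compound for 24 h; activation was quantified by luminescence following luciferase reagent addition.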
FLuc counter: inhibits or activates purified firefly luciferase, miR-21 counter-screen | P08659 | purified FLuc, Km substrates, luminescence inhibition | Potency, µM (series often up to 57.5 µM), inactives show top-dose activity change, negative = inhibition, usual class: inhibitors | hit rate 6.9% among 360,000 | AID 588342;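 further: plate controls were vehicle for no effect and reference inhibitor for full effect; nearly all actives have a fitted effect of over 55% in size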
Target sequence (P08659 whole entry, looked up): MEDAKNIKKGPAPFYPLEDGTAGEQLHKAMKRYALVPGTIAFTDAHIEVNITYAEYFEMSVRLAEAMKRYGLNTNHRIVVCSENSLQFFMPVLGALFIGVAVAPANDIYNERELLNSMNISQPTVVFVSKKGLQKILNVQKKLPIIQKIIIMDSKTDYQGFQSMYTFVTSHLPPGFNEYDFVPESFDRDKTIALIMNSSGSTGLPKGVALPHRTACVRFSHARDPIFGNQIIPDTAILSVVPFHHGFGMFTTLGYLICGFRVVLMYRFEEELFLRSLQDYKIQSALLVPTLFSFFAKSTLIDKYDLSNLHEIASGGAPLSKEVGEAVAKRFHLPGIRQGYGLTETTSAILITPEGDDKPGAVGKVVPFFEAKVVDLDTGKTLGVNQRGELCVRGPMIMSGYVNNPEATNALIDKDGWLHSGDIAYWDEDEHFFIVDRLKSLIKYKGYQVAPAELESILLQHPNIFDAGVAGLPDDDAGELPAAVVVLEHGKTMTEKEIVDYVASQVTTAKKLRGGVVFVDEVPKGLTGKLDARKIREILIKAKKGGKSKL
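Purified P. pyralis luciferase, 10 nM final, with Km-level 10 uM D-luciferin and 10 uM ATP in 50 mM Tris acetate pH 7.5, 10 mM Mg acetate, 0.01% Tween-20, 0.05% BSA; 6-point qHTS titration about 60 µM downward; luminescence read.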
Numbers without * were called inactive; [ ] = remark or other dose. The call rests on the fitted dose curve; in most records, active means well fitted curve in the direction sought with a large enough effect; inconclusive means small, poorly fitted or top-dose-only effect, or another doubt; inactive means no such curve, though single readings can be large; an effect the other way counts as inactive or inconclusive. Potency means the concentration at half of the fitted maximal effect.

Results for CNS(=O)(=O)c1cccc(C(=O)OCC(=O)c2ccc3c(c2)OCCO3)c1 ?
Rab9 prom act: 19.6%; ELG1 genotoxic: -1.2%; ELG1 repair inh: 0.3%; NPC1 promoter act: 9.1%; FLuc counter: 0.379µM*

How did COc1ccc(Br)cc1C(=O)Nc1ccc(O)cc1 do in these assays?
SMN2 splice up: 28.2µM*; Rab9 prom act: 1.8%; ELG1 genotoxic: 15.2%; ELG1 repair inh: 27.4%; NPC1 promoter act: 6.6%; FLuc counter: inconclusive

Results for Cc1ccc(-c2nnc(SCC(=O)N/N=C/c3c(C)nn(-c4ccccc4)c3C)n2-c2ccccc2)cc1 ?
SMN2 splice up: -7.8%; Rab9 prom act: -0.3%; ELG1 genotoxic: -8.1%; ELG1 repair inh: inconclusive; NPC1 promoter act: 0.3%; FLuc counter: -1.9%

Results for Cc1nc2sc(-c3ccccc3)nn2c(=O)c1Br ?
SMN2 splice up: 5.62µM*; Rab9 prom act: 2.24µM*; ELG1 genotoxic: inconclusive; ELG1 repair inh: inconclusive; NPC1 promoter act: 3.16µM*; FLuc counter: 8.49µM*

What do the screens show for `NS(=O)(=O)C#Cc1ccccc1`?
Rab9 prom act: -41.1%[46.1 µM]; NPC1 promoter act: -37.1%[46.1 µM]

Results for COc1ccc(/C=C2\SC(=S)N(CCCC(=O)Nc3cc(C)on3)C2=O)cc1OC ?
Rab9 prom act: -10.8%; ELG1 genotoxic: 19.3%; ELG1 repair inh: 7.3µM*; NPC1 promoter act: -6.7%; FLuc counter: 0.9%

Results for CCOC(=O)C1(CCc2ccccc2)CCN(C(=O)Cc2nonc2C)CC1 ?
SMN2 splice up: 2.6%; Rab9 prom act: inconclusive; ELG1 genotoxic: 11.9%; ELG1 repair inh: inconclusive; NPC1 promoter act: -0.6%; FLuc counter: 19µM*

What do the screens show for `Cc1noc(C)c1CSCC(=O)N1CCN(c2ccc([N+](=O)[O-])cc2)CC1`?
SMN2 splice up: -83.2%; Rab9 prom act: -16.1%; ELG1 genotoxic: -9.0%; ELG1 repair inh: 20.6µM*; NPC1 promoter act: -2.6%; FLuc counter: -1.2%

How did O=C(c1cc2c([nH]c1=O)CCCC2)N1CCc2c([nH]c3ccccc23)C1c1ccccc1F (configuration not stated) do in these assays?
Rab9 prom act: -2.2%; ELG1 genotoxic: -6.3%; ELG1 repair inh: -9.4%; NPC1 promoter act: -1.0%; FLuc counter: 0.3%

What do the screens show for `COc1ccc(C(=O)C[n+]2cccc3cc(OC)ccc32)cc1`?
Rab9 prom act: -5.9%; ELG1 genotoxic: -7.0%; ELG1 repair inh: -34.6%; NPC1 promoter act: -3.5%; FLuc counter: 2.7%

How did O=C(COC(=O)c1cnccn1)c1ccc2c(c1)CCCC2 do in these assays?
SMN2 splice up: 5.9%; Rab9 prom act: 9.0%; ELG1 genotoxic: -3.9%; ELG1 repair inh: inconclusive; NPC1 promoter act: 8.9%; FLuc counter: 4.78µM*

What do the screens show for `Cc1ccc(Cn2ncc(Cl)c(Cl)c2=O)cc1`?
SMN2 splice up: inconclusive; Rab9 prom act: -6.7%; ELG1 genotoxic: -16.1%; ELG1 repair inh: inconclusive; NPC1 promoter act: -13.6%; FLuc counter: -0.3%

Results for C=CCOc1ccccc1OCC(O)CNC(C)C (configuration not stated) ?
Rab9 prom act: -2.6%; ELG1 genotoxic: -8.7%; ELG1 repair inh: 19.6%; NPC1 promoter act: -4.8%; FLuc counter: 3.9%

Results for CCOc1cc(NS(=O)(=O)c2ccc(OC)cc2)c(OCC)cc1NC(=O)c1ccco1 ?
SMN2 splice up: 5.9%; Rab9 prom act: -0.1%; ELG1 genotoxic: -1.3%; ELG1 repair inh: inconclusive; NPC1 promoter act: -1.7%; FLuc counter: 8.3%

How did Cc1ccc(C2=NN3C(C2)c2ccccc2OC32C(=O)Nc3ccccc32)cc1 (configuration not stated) do in these assays?
SMN2 splice up: inconclusive; Rab9 prom act: inconclusive; ELG1 genotoxic: inconclusive; ELG1 repair inh: inconclusive; NPC1 promoter act: 2.51µM*; FLuc counter: 15.1µM*

How did Cc1ccc(C(=O)NC2=NCCS2)cc1Cl do in these assays?
Rab9 prom act: 1.26µM*; ELG1 genotoxic: inconclusive; ELG1 repair inh: inconclusive; NPC1 promoter act: 1.41µM*; FLuc counter: 6.75µM*

What do the screens show for `COCCCNC(=S)Nc1ccc(C)cc1[N+](=O)[O-]`?
SMN2 splice up: 23.0%; Rab9 prom act: 17.6%; ELG1 genotoxic: 10.0%; ELG1 repair inh: inconclusive; NPC1 promoter act: 7.3%; FLuc counter: -13.1%

Results for CCOC(=O)Cn1nc(NC(=O)c2ccc3c(c2)OCO3)cc1C ?
Rab9 prom act: -4.0%; ELG1 genotoxic: 15.3%; ELG1 repair inh: 5.8%; NPC1 promoter act: -1.1%; FLuc counter: inconclusive

Results for Cc1c(C)n(CCc2c[nH]c3ccccc23)ccc1=O ?
SMN2 splice up: 2.9%; Rab9 prom act: -1.0%; ELG1 genotoxic: 11.5%; ELG1 repair inh: -5.5%; NPC1 promoter act: -5.7%; FLuc counter: 5.9%

Results for Cc1ccc(Nc2cc(-n3nc(C)cc3C)ncn2)c(C)c1 ?
SMN2 splice up: -20.5%; Rab9 prom act: -3.2%; ELG1 genotoxic: -5.5%; ELG1 repair inh: inconclusive; NPC1 promoter act: 0.2%; FLuc counter: 1.2%

How did COc1ccccc1C(=O)NC(=O)COc1ccc(Cl)cc1Cl do in these assays?
Rab9 prom act: -4.5%; ELG1 genotoxic: 0.7%; ELG1 repair inh: inconclusive; NPC1 promoter act: -3.2%; FLuc counter: 0.5%

What do the screens show for `COC(=O)c1c(-c2ccc(OC)c(OC)c2)csc1N`?
SMN2 splice up: 42.2%; Rab9 prom act: -0.2%; ELG1 genotoxic: -3.4%; ELG1 repair inh: inconclusive; NPC1 promoter act: 6.4%; FLuc counter: 1.5%

Results for COc1ccc(C(=O)Nc2cc(Cl)ccc2-n2cncn2)c(OC)c1OC ?
Rab9 prom act: -9.7%; ELG1 genotoxic: 2.0%; ELG1 repair inh: inconclusive; NPC1 promoter act: -7.8%; FLuc counter: -23.7%

What do the screens show for `Cc1ccc(-c2noc(CN3CCCCC3)n2)cc1`?
SMN2 splice up: inconclusive; Rab9 prom act: inconclusive; ELG1 genotoxic: 13µM*; ELG1 repair inh: inconclusive; NPC1 promoter act: inconclusive; FLuc counter: 19µM*

Results for CCN(C(=O)CCN1C(=O)/C(=C/c2ccccc2)SC1=S)C1CCS(=O)(=O)C1 (configuration not stated) ?
Rab9 prom act: -21.8%; ELG1 genotoxic: -7.8%; ELG1 repair inh: -14.7%; NPC1 promoter act: -18.4%; FLuc counter: 23.9µM*

What do the screens show for `O=C(CCl)N1CCN(S(=O)(=O)Cc2ccccc2)CC1`?
Rab9 prom act: -38.5%; ELG1 genotoxic: -2.6%; ELG1 repair inh: 9.2µM*; NPC1 promoter act: -14.5%; FLuc counter: 0.3%

Results for Cn1ccnc1SCC(=O)Nc1ccc(Oc2ccccc2)cc1 ?
SMN2 splice up: -7.1%; Rab9 prom act: 10.7%; ELG1 genotoxic: inconclusive; ELG1 repair inh: inconclusive; NPC1 promoter act: inconclusive; FLuc counter: 13.5µM*

Compound activity from PubChem BioAssay.
